Assay results published in the supplement of paper PMC12632987.
The full ranking holds about 4,500 sequences; the median of “median log2 fold change of GCK-ALFA target abundance (FLAG IP / Myc IP barcode read proportion)” is about 0.078, and the lowest 2% start at about -0.6. This is one part of a sample in which the lowest values are shown more often than they occur.

B1: GBRAP_52_6157 (protein)
chain: MEARAEAYANALIAAVKAGDEAAIRALMEEIAATLSEEEIELMMAIVAEKVAGLTPEEQERAVEAALELEDILIAAGHDENIASYNTARVAGAAYDALQA
B2: GBRAP_52_6039 (protein)
chain: MEEEMRRKAEEIVELVKAGRRAEAEARIRELVATWSEEELELLGEELARLAREAEPEDLDAVMEAALMLADALEAAGYDPAFADDLLARVAAAAVENLQR
B3: GBRAP_14_3840 (protein)
chain: REEVRRLLLEAVERAVEEVRKFAPEEARERVEALREVLRRAVDEGLETGDLEEAERRLVEVAEAAVRELFADLPPEERGALVAVAVDELVEGFEELEERL
B4: GBRAP_80_6763 (protein)
chain: MMEELEEALEELSELLPELAEELRATVEALLELGVPVEDLLRLLKALVELAKLDKEKAEAILREFIAEVNEAIARGDLEEARALVIDAESDALLEVEELE
B5: GBRAP_125_3054 (protein)
chain: NLEEAIEALAELGKILGLSEEEVEELRKLAEKYGVKGTLYALLLAEGEEELAELVAKLTEEEVIEVLKRLLEYIKSHPNITKEEALEKLKELAEEALAKK
B6: GBRAP_117_2592 (protein)
chain: SATREAARAKIRATVAEVEALFKELAGLSPEEQAEALAAMRERVKAVLREVIEELGEEEAEELLDEALLDTDAETYFFLESVREDTLEELEEEEEEEERE
B7: GBRAP_52_6014 (protein)
chain: MRERLRAFVDEVLALVRAGKEEEARALIEELVASLNEEEIELLIDVLAERAAAARPEDQEAVWRLAEMLAEALEEAGVDEALADDLLARVAAALYAAEQA
B8: GBRAP_83_6975 (protein)
chain: AEEIVVAAPADRVEEAVEIAIDLAKEEGKKVTLEILTTPEQRERVLEAVERLLKEVPNIEIVVVLRGATKEEAEELEKELKEIAKELGVNADIEVLIEEP
B9: GBRAP_26_5451 (protein)
chain: MEELLERFRERLERAADELLDPETAALLKVAVDDIIALAELELEEANGDLEKELEIVEEMLEDLEEELEDLEVPEEVREKLLEIAREEAEEIKKALKEER
B10: GBRAP_26_5452 (protein)
chain: MEEKLEALRDRLVELADELLDPETAALLKVEVDNIVALAELELEEANGDLEKELAVVEEMLEDLEEALDDLEVPEEVKEKLLEAAREAAEEIKEYLKKKS
B11: GBRAP_52_5986 (protein)
chain: MKEEAKKIAEELVKLMLEGKEEEAEKLMKEIAENKSQEFILMVMEELAKMAKTATPEEVDAIVDTALMLGDIALEAGFDEAEIDDAEARVAAAAVENLKK
B12: GBRAP_64_6489 (protein)
chain: MEEIEESLEELLKLVEELLEAVKDLSEELQKKVEEVKRLVEEAKTASLEERLDLTVEAAKLLNEILKNPELTEEQKELAGLALDKASELAWLLFEAEEEE
B13: GBRAP_11_2748 (protein)
chain: KKEKLKEIAKAAEELAALLDKLIAEGVDNAELQAAAEKALKELAELVEKYGDESLKKLVAIIQEEFAQAKADPATAEAHWRNALAAARVLAGQVLLEIEE
B14: GBRAP_160_4544 (protein)
chain: KEKVEEAIKDIDERAAFVKSLVGKVSTEELINFFDVEVGSFIMELEELGLLTDELGEEIDKIADETKATLKANPNASDEEKKALIDEAAEKIKEAILKHS
B15: GBRAP_26_5425 (protein)
chain: LDEAVERAIERISAAAAELLDPETAAAVRAVVTDELLEAEEEIEEEDLSEEEVEELLEEVLEEIEEDLEELGVPAEKRARLVAVAEEELEEVLEEWKEER
B16: GBRAP_78_6625 (protein)
chain: EIKKLLEKALKKVEEAAKLATKIPSEEGIEILDHLIDAFEYIEEAIEEGGDLEKLEKALKHLEEALKEIEKLNNPELEELKKLVKEAIKLLKKAIELKKK
B17: GBRAP_39_5692 (protein)
chain: EEEEEDEDVVSYLQALAAGRLYETGKSLEEAYKEAKKILEEEAKRHPELKELLEELIKLADEKGEEAKEVLIGIAVLIEEGTPLEEIKEHIEKAINYFKK
B18: GBRAP_11_2756 (protein)
chain: KKEKLKEMAELAEKAAELVKKLLEEGVDNEELQEELEKVLKELKKLVKEYGDEADKKLVEIAEELWKKAKEDEENKEQYYKELLATLRVLSGDFLLEYEE
B19: GBRAP_160_4385 (protein)
chain: AAALAALAKEIEALRKEFEEEAKDLNTEETRTLAIGVLAEVAALAWENEAISEETKDKIFAIIDEAIEELKANKDAPPEEIVAITTEAFDKIIALVKAEA
B20: GBRAP_160_4108 (protein)
chain: SAGAEAILADFREVFAEVLELWDEVSPEELVAYYEVETGSVIMDAMENYGLSDETADRLLDIRDEAAARLLAHGNVSREEVERILAEALARIEAAVAAAA
B21: GBRAP_9_7157 (protein)
chain: MEELIEKVEEVIEDMLEEIKEVVPEEVKPAVEKRREEVKKRLEELGEDENATEEEIIEEAERLVRETLEEMKKLVDPETAKIVEAIALTAELEIEEIGEE
B22: GBRAP_184_5064 (protein)
chain: KIYEETIEVTNLEEAKEKMKELKEKIKNFKGDLIVHLKLPEFNKEIVKAILDELAEIKKAGYAKNITLGIDADTTEEEVDFLISTADEKGINVVVALREE
B23: GBRAP_160_4175 (protein)
chain: SEKLEEAEKKIKEIFEEAYKMMEGESAEERAAIVAVAFGEIILYLEEKGLLTDETEAKIDEIEDEAVEYILENPDLTEEELRELLEESAEKIIKALKENS
B24: GBRAP_160_4178 (protein)
chain: SEKIEEAEEEIEEIFEEAYEMMKGQTAEERAAIVDVAFGEIILYLEEKGLLTDETEAKIDEIRDETVSYILANPDLTDEELRELLEEAAEEIIEALRENS
B25: GBRAP_52_6269 (protein)
chain: MKELAEKLAKEFIETSLNGTEEEVKEFAKKLVETESQELIELMLEIVVEMAKSLNAEELEKLLDAFLILEDELEEAGKDTLPAEDAAAELAKLYMEKLKE
B26: GBRAP_52_5996 (protein)
chain: AEARIRALAEELVAAVLAGDEERVRAILRRIAAELSDEEIVETVRLATRLLARDPRATLEDLARFIDIVEEVLEEEGKSDRLIADVLGAIAEAIAEVEAE
B27: GBRAP_52_5997 (protein)
chain: REERIEALARELVEATLAGDDERVRALLRRIAAELSDEEIVETVRLATRLLERDPRATLEDLANFIDLVEDVLEEEGKSDELIARVLGAIAEAIYEAELE
B28: GBRAP_39_5719 (protein)
chain: EEEEEAENIFSYYEAVGAKKMYERGISLDELFAELYARARELAADDPELAAALDELRALAEAAGDEAKLAAAGLMSRLVEGEPREEILADAEKLIAYLKS
B29: GBRAP_128_3452 (protein)
chain: STEEKVKKAEELMNKIIESSDEEVPALAAELVDLIGESDDESAKAIAEVIIKKIPELSEEKLEILADVFVARRPELTPEKQEVLNEIAVAIGEEILEKEE

biological target: GABARAP, O95166; assay: median log2 fold change of GCK-ALFA target abundance (FLAG IP / Myc IP barcode read proportion) (log2 ratio); each designed protein is fused to an ALFA-tag nanobody in HEK293 cells to bring the named protein to FLAG-tagged glucokinase (GCK); Myc marks an untargeted standard; higher = target protein stabilised (more abundant); conditions: target protein: 3xFLAG-MCP-GCK-ALFA reporter; HEK293 landing pad (RPLP)
Sequence (O95166 whole entry, the tested form may be a part): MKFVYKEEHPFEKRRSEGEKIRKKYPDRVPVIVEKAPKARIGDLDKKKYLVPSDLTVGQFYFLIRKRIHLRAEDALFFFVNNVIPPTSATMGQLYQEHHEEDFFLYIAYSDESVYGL
Summary of the method: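 HEK293 landing-pad cells received a recombined binder library fused to the ALFA nanobody and were induced with 2 μg mL^−1 doxycycline, then transfected with a plasmid encoding a FLAG-tagged target and a Myc-tagged standard. Lysates were collected after 48 h for anti-FLAG and anti-Myc immunoprecipitation, and the circular RNA barcodes were reverse transcribed, amplified and sequenced. Target abundance for each binder is the median log2 ratio of FLAG to Myc barcode read proportions. Barcodes had to reach a proportion of at least 10^−7 in both replicates, each binder needed at least 3 barcodes per replicate, a pseudocount of 10^−6 was applied, and the two replicates were pooled.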

Binder	median log2 fold change
B1	-0.262
B2	-0.911
B3	0.0661
B4	0.0537
B5	-1.42
B6	0.191
B7	-0.157
B8	0.0242
B9	-1.2
B10	-0.454
B11	-0.152
B12	0.0238
B13	0.194
B14	0.0163
B15	-0.608
B16	0.283
B17	0.284
B18	0.0874
B19	-0.171
B20	-0.764
B21	-0.11
B22	0.127
B23	-0.178
B24	-0.598
B25	0.267
B26	-0.179
B27	-0.74
B28	0.194
B29	0.274
